Experimental data reported in PubChem BioAssay.
Active and inactive are the calls of the source.

How the values were obtained:
[1] = optical density shifts of acrAB sulA E. coli – strain DRC41, OD650, 48 h, E. coli filamentation inducer project, primary screen (AID 1152); details: higher = more signal, called active from +8 up or from −8 down;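 further: E. coli MC1000 strain DRC41 lacking acrAB efflux pump and sulA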
[2] = probe aLefty1 binding on compound microarray – biochemical, small-molecule microarray, 635/667 nm fluorescence, primary screen (AID 1153); details: higher = more signal;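 further: score merges spot fluorescence with signal-to-noise ratio from the scanned slide images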
[3] = plasmodial surface anion channel blockers, osmotic lysis – cell-based, P. falciparum Indochina, OD700, 1 h, primary screen (AID 1154); details: P. falciparum Indochina infected RBC osmotic lysis, higher = more signal, called active from +8 up or from −8 down
[4] = plasmodial surface anion channel blockers, osmotic lysis – cell-based, P. falciparum Indochina, OD700, 2 h, primary screen (AID 1155);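 further: lysis reports solute entry through the parasite surface anion channel PSAC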; details: P. falciparum Indochina infected erythrocytes, higher = more signal, called active from +8 up or from −8 down
[5] = changes in parasitized red cell lysis, either direction – P. falciparum Indochina, OD700, 3 h, PSAC antagonist project, primary screen (AID 1156); details: P. falciparum-infected erythrocytes, osmotic lysis, higher = more signal, called active from +8 up or from −8 down
[6] = plasmodial surface anion channel blockers, osmotic lysis – cell-based, P. falciparum Indochina, OD700, 18 h, primary screen (AID 1157); details: P. falciparum Indochina infected erythrocytes, osmotic lysis OD700, 18 h; higher = more signal, called active from +8 up or from −8 down
[7] = S6 kinase pathway phospho-S6 level changes – cell-based, A549, cytoblot, luminescence, serum-stimulated, primary screen (AID 1158); details: 5 h, higher = more signal;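 further: serum-stimulated A549 lung adenocarcinoma cells; signal is phosphorylated S6 detected by cytoblot immunostaining with HRP secondary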
[8] = molecular target: NADPH oxidase 2 (Homo sapiens) (UniProt P04839); assay: compounds shifting NOX2 Amplex Red fluorescence – cell-based, HEK293-NOX2, PMA-stimulated, NOX inhibitor project, primary screen (AID 1159); details: 45 min, higher = more signal, called active from +8 up or from −8 down; further: test concentration not given here
[9] = molecular target: NADPH oxidase 4 (Homo sapiens) (UniProt Q9NPH5); assay: compounds shifting NOX4 Amplex Red fluorescence – cell-based, HEK293-NOX4, tetracycline-induced, NOX inhibitor project, primary screen (AID 1160); details: HEK293-NOX4, Amplex Red H2O2 fluorescence, 45 min; higher = more signal, called active from +8 up or from −8 down
[10] = molecular target: NADPH oxidase 5 (Homo sapiens) (UniProt Q96PH1); assay: compounds shifting NOX5 Amplex Red fluorescence – cell-based, HEK293-NOX5, NOX inhibitor project, primary screen (AID 1161); details: HEK293-NOX5, ionomycin, 45 min, higher = more signal
[11] = compound effects on lung adenocarcinoma cell viability – A549, calcein-AM fluorescence, 48 h, basal, profiling panel (AID 1162); details: higher = more signal; further: test concentration not given here
[12] = compound effects on differentiated 3T3-L1 adipocyte viability – cell-based, 3T3-L1 adipocytes, calcein-AM fluorescence, 48 h, basal, profiling panel (AID 1163); details: 3T3-L1 adipocytes viability, higher = more signal; further: test concentration not given here
[13] = compound effects on hepatocellular carcinoma cell viability – HepG2, calcein-AM fluorescence, 48 h, basal, profiling panel (AID 1164); details: higher = more signal; further: test concentration not given here
[14] = compound effects on multiple myeloma cell viability – MM1S, calcein-AM fluorescence, 48 h, basal, profiling panel (AID 1165); details: higher = more signal;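 further: viability of MM1S multiple myeloma cells under basal unstimulated conditions; test concentration not given here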
[15] = calcein-AM signal in unstimulated myeloma cells – cell-based, calcein-AM fluorescence, 48 h, PK04 Diversity Set, profiling panel (AID 1166); details: RPMI8226 myeloma viability, higher = more signal;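 further: cells grown under basal conditions without added stimulus; test concentration not given here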
[16] = JC-1 mitochondrial signal, unstimulated HepG2 cells – cell-based, JC-1 fluorescence, 24 h, 100 nL compound, profiling panel (AID 1167); details: HepG2 mitochondrial potential, higher = more signal; further: test concentration not given here
[17] = JC-1 mitochondrial signal, unstimulated adipocytes – cell-based, JC-1 fluorescence, 3T3-L1 adipocytes, 24 h, 100 nL compound, profiling panel (AID 1168); details: JC-1 mitochondrial fluorescence, higher = more signal, called active from +8 up or from −8 down; further: test concentration not given here
[18] = JC-1 mitochondrial signal, unstimulated myeloma cells – cell-based, JC-1 fluorescence, RPMI8226, 24 h, 100 nL compound, profiling panel (AID 1169); details: JC-1 mitochondrial potential fluorescence, higher = more signal; further: test concentration not given here
[19] = JC-1 mitochondrial signal, unstimulated MM1S myeloma – cell-based, JC-1 fluorescence, 24 h, 100 nL compound, profiling panel (AID 1170); details: MM1S mitochondrial potential, higher = more signal; further: test concentration not given here
[20] = resazurin metabolic signal in A549 cells – cell-based, resazurin fluorescence, 24 h, PK04 Diversity Set, profiling panel (AID 1171); details: A549 viability, higher = more signal, called active from +8 up or from −8 down; further: test concentration not given here

NADPH oxidase 4 (Homo sapiens), sequence (Q9NPH5 whole entry, looked up): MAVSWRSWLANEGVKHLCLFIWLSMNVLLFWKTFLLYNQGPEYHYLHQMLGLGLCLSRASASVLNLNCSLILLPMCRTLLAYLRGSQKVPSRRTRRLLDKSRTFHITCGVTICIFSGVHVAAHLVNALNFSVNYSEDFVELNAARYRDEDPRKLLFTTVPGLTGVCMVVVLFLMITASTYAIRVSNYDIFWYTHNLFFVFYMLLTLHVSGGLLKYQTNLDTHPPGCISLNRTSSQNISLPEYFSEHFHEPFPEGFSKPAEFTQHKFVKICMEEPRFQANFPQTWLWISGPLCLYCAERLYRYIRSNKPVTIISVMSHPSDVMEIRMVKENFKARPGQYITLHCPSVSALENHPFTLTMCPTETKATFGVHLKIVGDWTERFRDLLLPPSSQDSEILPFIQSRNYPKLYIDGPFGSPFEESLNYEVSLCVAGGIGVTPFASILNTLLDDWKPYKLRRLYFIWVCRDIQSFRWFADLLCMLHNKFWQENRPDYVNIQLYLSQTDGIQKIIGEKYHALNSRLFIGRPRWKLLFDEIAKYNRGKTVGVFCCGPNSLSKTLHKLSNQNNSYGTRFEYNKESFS
NADPH oxidase 2 (Homo sapiens), sequence (P04839 whole entry, looked up): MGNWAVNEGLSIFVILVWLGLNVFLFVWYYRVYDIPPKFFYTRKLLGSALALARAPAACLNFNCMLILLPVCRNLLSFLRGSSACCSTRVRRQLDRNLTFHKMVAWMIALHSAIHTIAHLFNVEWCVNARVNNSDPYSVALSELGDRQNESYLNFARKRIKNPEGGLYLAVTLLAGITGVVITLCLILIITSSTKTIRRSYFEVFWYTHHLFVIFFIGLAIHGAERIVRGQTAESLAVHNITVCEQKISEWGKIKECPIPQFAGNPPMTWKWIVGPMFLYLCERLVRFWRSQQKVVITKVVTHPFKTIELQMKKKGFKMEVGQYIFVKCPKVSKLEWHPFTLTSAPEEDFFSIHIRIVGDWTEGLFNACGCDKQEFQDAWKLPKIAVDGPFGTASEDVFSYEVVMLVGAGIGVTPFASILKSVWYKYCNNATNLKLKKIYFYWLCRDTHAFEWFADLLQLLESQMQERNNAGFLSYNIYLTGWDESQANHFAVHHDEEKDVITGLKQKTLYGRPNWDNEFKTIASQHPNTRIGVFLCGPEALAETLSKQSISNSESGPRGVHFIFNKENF
NADPH oxidase 5 (Homo sapiens), sequence (Q96PH1 whole entry, looked up): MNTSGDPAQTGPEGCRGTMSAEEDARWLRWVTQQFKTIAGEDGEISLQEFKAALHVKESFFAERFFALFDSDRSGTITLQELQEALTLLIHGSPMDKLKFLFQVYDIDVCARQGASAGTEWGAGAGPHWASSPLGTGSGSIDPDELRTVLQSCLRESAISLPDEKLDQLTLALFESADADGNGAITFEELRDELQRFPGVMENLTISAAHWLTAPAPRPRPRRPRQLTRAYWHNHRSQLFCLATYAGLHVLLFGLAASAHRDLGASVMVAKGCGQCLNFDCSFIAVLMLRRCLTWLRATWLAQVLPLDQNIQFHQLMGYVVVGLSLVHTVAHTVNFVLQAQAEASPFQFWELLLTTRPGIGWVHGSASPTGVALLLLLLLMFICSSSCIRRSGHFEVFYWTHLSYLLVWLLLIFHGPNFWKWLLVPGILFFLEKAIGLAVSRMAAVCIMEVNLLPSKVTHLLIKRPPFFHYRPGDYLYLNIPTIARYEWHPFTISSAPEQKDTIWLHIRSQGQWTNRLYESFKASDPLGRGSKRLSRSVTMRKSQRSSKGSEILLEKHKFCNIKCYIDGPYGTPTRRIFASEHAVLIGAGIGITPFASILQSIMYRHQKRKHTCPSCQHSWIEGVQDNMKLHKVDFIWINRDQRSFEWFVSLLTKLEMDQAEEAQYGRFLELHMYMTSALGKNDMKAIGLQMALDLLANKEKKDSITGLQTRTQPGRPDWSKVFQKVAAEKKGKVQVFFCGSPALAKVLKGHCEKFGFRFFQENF

| SMILES | z-score [1] | composite z-score [2] | z-score [3] | z-score [4] | z-score [5] | z-score [6] | z-score [7] | z-score [8] | z-score [9] | z-score [10] | z-score [11] | z-score [12] | z-score [13] | z-score [14] | z-score [15] | z-score [16] | z-score [17] | z-score [18] | z-score [19] | z-score [20] |
| --- | --- | --- | --- | --- | --- | --- | --- | --- | --- | --- | --- | --- | --- | --- | --- | --- | --- | --- | --- | --- |
| COc1ccc(C#Cc2ccc3c(c2)[C@]2(C(=O)N3)[C@H](C(=O)NC[C@H](O)c3ccccc3)[C@H]3C(=O)O[C@H](c4ccccc4)[C@H](c4ccccc4)N3[C@@H]2c2ccc(O)cc2)cc1 | 0.078 (inactive) | -0.0984 | -0.476 (inactive) | 0.657 (inactive) | -1.03 (inactive) | 0.909 (inactive) | -0.434 | 1.25 (inactive) | 0.118 (inactive) | -0.339 | 0.0902 | -0.753 | -0.0809 | -3.27 | -4.13 | -1.93 | -0.523 (inactive) | -1.11 | -1.57 | -0.226 (inactive) |
| CC(C)CNC(=O)[C@@]1(Cc2ccccc2I)c2ccccc2C(=O)N(C2CCCCC2)[C@H]1c1ccc(CO)cc1 | -0.664 (inactive) | 0.257 | 3.85 (inactive) | 0.198 (inactive) | 2.26 (inactive) | 0.183 (inactive) | -0.141 | -0.394 (inactive) | 0.839 (inactive) | 0.184 | -0.175 | -0.316 | -0.762 | -1.45 | -2.39 | -0.396 | -0.485 (inactive) | -0.594 | -0.213 | 0.623 (inactive) |
| C=CCOC(=O)[C@H]1[C@@H]2C(=O)O[C@@H](c3ccccc3)[C@@H](c3ccccc3)N2[C@@H](c2ccc(OCCOC(=O)[C@@H]3C[C@@H]4C(=O)N[C@@H](CC(C)C)C(=O)N4[C@@H]3c3ccc(O)cc3)cc2)[C@]12C(=O)Nc1ccccc12 | 0.204 (inactive) | 0.439 | 3.03 (inactive) | 1.3 (inactive) | 4.45 (inactive) | 1.04 (inactive) | -0.197 | 1.63 (inactive) | 1.18 (inactive) | 1.49 | -1.02 | 0.385 | -0.529 | -0.206 | 0.162 | -1.89 | 0.0514 (inactive) | -0.89 | -0.836 | 0.414 (inactive) |
| COc1ccc([C@H]2OC[C@@H]3C[C@@H](Cc4ccccc4)C(=O)N32)cc1 | -0.783 (inactive) | 0.25 | 2.1 (inactive) | 0.0371 (inactive) | -0.59 (inactive) | 0.308 (inactive) | -0.597 | 1.25 (inactive) | 0.524 (inactive) | -0.604 | -0.706 | 0.0138 | 0.305 | -2.13 | 0.215 | -0.478 | -0.0784 (inactive) | 0.183 | -0.0676 | 0.194 (inactive) |
| CCOC(=O)C1=CC[C@@H](c2ccccc2)N(S(=O)(=O)c2ccc(C)cc2)[C@H]1c1ccccc1C | -0.36 (inactive) | 0.589 | 1.57 (inactive) | 0.678 (inactive) | -0.569 (inactive) | 0.879 (inactive) | -0.102 | 0.515 (inactive) | 0.226 (inactive) | 0.963 | -1.42 | 0.068 | -0.0628 | -0.247 | -0.734 | 2.59 | -0.134 (inactive) | -0.275 | -0.271 | 2.32 (inactive) |
| CCCC#C[Si](O[C@H](CC)c1cn(Cc2cccc(Cl)c2)nn1)(C(C)C)C(C)C | 1.68 (inactive) | 0.171 | 0.131 (inactive) | 0.659 (inactive) | -0.871 (inactive) | 0.283 (inactive) | -0.131 | 0.041 (inactive) | 0.076 (inactive) | 0.842 | 1.19 | -1.07 | 1.58 | -1.07 | -0.223 | -0.742 | -0.228 (inactive) | -0.112 | -0.916 | 0.158 (inactive) |
| COCCOC(=O)N1C(=O)[C@@]2(c3ccccc31)[C@H](c1ccc(O)cc1)N1[C@H](c3ccccc3)[C@H](c3ccccc3)OC(=O)[C@H]1[C@@H]2C(=O)Nc1nc2ccccc2s1 | 0.894 (inactive) | 0.541 | 1.31 (inactive) | 1.1 (inactive) | 0.109 (inactive) | 1.41 (inactive) | 0.172 | 1.41 (inactive) | 0.449 (inactive) | 1.41 | 0.982 | 0.267 | 0.818 | -1.49 | -2.22 | -3.87 | -1.17 (inactive) | -0.883 | -1.21 | 0.185 (inactive) |
| NC(=O)NCC#Cc1ccc2c(c1)[C@]1(C(=O)N2)[C@H](C(=O)Nc2nc3ccccc3s2)[C@H]2C(=O)O[C@H](c3ccccc3)[C@H](c3ccccc3)N2[C@@H]1c1ccccc1OCCO | 1.07 (inactive) | 1.33 | 1.39 (inactive) | 0.831 (inactive) | 1.18 (inactive) | -0.247 (inactive) | 1.76 | 0.643 (inactive) | -0.228 (inactive) | -3.4 | -0.38 | 2.01 | 0.374 | -0.513 | -1.12 | -3.23 | 2.92 (inactive) | -0.517 | -0.815 | 0.28 (inactive) |
| CN(C)CCCCCCNC(=O)[C@@H]1C[C@@H]2C(=O)N[C@@H](Cc3ccccc3)C(=O)N2[C@@H]1c1ccc(O)cc1 | -0.0959 (inactive) | 0.378 | 1.85 (inactive) | 0.596 (inactive) | 2.42 (inactive) | 0.228 (inactive) | 0.594 | -0.745 (inactive) | 0.262 (inactive) | -0.632 | -0.58 | 0.502 | -0.948 | -1.45 | -0.571 | -1.15 | -1.42 (inactive) | -0.00023 | 0.0429 | -1.03 (inactive) |
